# Among all 2,400 compounds or so, about 750 (31%) were called active.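 How the source made its calls: active means median signal gain over dofetilide-blocked control wells reaching their mean plus 3 SD, so readout 1 at least 0; inactive means the rest.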 This is one part of the list.
# Target: Voltage-gated inwardly rectifying potassium channel KCNH2 (Homo sapiens) (UniProt Q12809)
# Assay: hERG protection against dofetilide inhibition, confirmation, cell-based, thallium flux, duplicate retest, dofetilide IC70 (AID 1835)
# Conditions: hERG cell line, FluxOR thallium flux, dofetilide-blocked; at 10 µM; active compounds read high
# Sequence of Voltage-gated inwardly rectifying potassium channel KCNH2 (Homo sapiens) (Q12809 whole entry, looked up): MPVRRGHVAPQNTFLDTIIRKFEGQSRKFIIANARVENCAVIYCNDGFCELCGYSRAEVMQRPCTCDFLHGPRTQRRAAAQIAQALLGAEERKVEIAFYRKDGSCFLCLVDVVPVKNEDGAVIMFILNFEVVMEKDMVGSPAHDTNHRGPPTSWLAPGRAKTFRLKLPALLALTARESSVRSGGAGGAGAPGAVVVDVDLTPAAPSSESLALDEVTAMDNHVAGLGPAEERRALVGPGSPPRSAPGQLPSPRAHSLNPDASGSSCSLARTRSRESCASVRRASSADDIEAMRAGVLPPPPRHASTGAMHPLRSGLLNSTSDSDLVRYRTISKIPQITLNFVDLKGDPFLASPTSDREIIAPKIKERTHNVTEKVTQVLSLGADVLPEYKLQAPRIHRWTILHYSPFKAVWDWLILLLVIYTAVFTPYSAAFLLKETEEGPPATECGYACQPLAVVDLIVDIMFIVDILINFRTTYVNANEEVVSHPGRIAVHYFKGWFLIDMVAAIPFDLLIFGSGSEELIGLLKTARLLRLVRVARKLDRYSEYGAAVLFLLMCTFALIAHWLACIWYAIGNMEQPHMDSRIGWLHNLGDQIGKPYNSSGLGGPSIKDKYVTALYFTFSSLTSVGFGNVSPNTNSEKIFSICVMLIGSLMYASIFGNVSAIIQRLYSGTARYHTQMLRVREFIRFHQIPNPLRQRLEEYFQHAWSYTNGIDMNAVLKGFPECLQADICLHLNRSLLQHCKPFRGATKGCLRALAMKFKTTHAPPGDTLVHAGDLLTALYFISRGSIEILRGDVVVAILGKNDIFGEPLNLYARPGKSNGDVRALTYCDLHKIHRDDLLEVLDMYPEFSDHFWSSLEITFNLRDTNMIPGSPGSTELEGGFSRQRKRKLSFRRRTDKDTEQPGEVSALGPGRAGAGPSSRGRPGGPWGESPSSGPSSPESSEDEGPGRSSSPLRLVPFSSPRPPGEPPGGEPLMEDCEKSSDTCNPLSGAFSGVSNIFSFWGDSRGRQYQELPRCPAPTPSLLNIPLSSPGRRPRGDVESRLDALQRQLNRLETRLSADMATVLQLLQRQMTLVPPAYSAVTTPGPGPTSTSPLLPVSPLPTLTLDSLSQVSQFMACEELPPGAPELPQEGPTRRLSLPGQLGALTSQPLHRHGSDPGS
row,Structure (SMILES),"activity increase over dofetilide control, less the hit threshold"
1,CC1CCN(c2ccccc2NC(=S)NC(=O)c2ccco2)CC1,-6% (inactive)
2,CCn1c(O)c(N=NC2=NC(=O)CS2)c2cc(C)ccc21,-10% (inactive)
3,c1ccc(Cn2ncc3c(N4CCN(C(c5ccccc5)c5ccccc5)CC4)ncnc32)cc1,-7% (inactive)
4,CCOC(=O)c1cnn(-c2nc(SC)nc3sc4c(c23)CCCC4)c1N,-1% (inactive)
5,O=C(COc1ccccc1[N+](=O)[O-])Nc1cc(Cl)ccc1C(=O)O,-10% (inactive)
6,C/C(=N\NC(=S)Nc1cccc(C)c1)c1ccco1,-26% (inactive)
7,O=C(N1CCOCC1)N1CCC(c2nc(-c3ccc(S(=O)(=O)N4CCOCC4)cc3)no2)CC1,-12% (inactive)
8,C/C(Nc1cccc(F)c1)=C(/C#N)C(N)=O,2% (active)
9,CN1N=C(C(=O)N2CCc3c([nH]c4ccccc34)C2c2c(F)cccc2Cl)CCC1=O (stereo unspecified),-13% (inactive)
10,Cc1csc(NC(=O)C2C3C=CC(C3)C2C(=O)O)n1 (stereo unspecified),-19% (inactive)
11,CCOC(=O)C1=NN(C(=O)c2cccc(Br)c2)C(O)(C(C)(C)C)C1 (stereo unspecified),79% (active)
12,Cc1nc(NC(=S)NC(=O)COc2ccc(Cl)cc2)ccc1Br,0% (inactive)
13,O=c1c(C(c2ccc(O)cc2)c2c(O)nc3n(c2=O)CCS3)c(O)nc2n1CCS2,3% (active)
14,O=[N+]([O-])c1cccc(/C=C/c2nc(C=Nc3ccccc3)c(O)o2)c1,-13% (inactive)
15,CC(C)c1cccc(C(C)C)c1NC(=O)COC(=O)[C@H](C)NC(N)=O,-11% (inactive)
16,COc1ccccc1-n1cnc2sc(C)c(C)c2c1=O,-6% (inactive)
17,CCCn1c(CC)nc([N+](=O)[O-])c1S(=O)(=O)c1ccccc1,3% (active)
18,O=c1c2cccnc2[nH]c(=S)n1CCC1=CCCCC1,-3% (inactive)
19,O=C(NC(=S)NCCC1=CCCCC1)c1ccc(Br)o1,27% (active)
20,COc1ccc(C(=O)NC(=S)NCCO)cc1Br,-17% (inactive)
21,COc1cc2c(=O)nc3n(c2cc1OC)C(c1ccccc1)N=C(N)N3 (stereo unspecified),-8% (inactive)
22,Cc1cc(C(F)(F)F)c2sc(N)nc2n1,-11% (inactive)
23,O=C1c2ccccc2C(=O)N1Cc1cc(-c2ccccc2Cl)no1,-7% (inactive)
24,COc1ccc([N+](=O)[O-])cc1N(CC(=O)NCc1ccco1)S(C)(=O)=O,-21% (inactive)
25,CCN1CCN(CC(=O)c2ccc(OC)cc2)CC1,-17% (inactive)
26,c1ccc2c(c1)c1ccccc1n1c(-c3ccc4c(c3)OCO4)nnc21,1% (active)

row,Structure (SMILES),"activity increase over dofetilide control, less the hit threshold"
1,Cc1ccc(NC(=O)c2cc(NC(=O)/C=C\C(=O)O)ccc2N2CCCCC2)cc1,-11% (inactive)
2,CN(c1ccccc1)S(=O)(=O)c1ccc(Cl)c(C(=O)Nc2nn[nH]n2)c1,-4% (inactive)
3,Cc1cnc(C(=O)Nc2nccs2)cn1,-22% (inactive)
4,COc1cc(/C=N/NC(=O)NC2CCCCC2)ccc1O,-20% (inactive)
5,CCOC(=O)N1CCN(c2c(-c3ccc(C)c(C)c3)c(=O)c2=O)CC1,1% (active)
6,Cc1ccc(-c2nc3ccc(Cl)cc3c(=O)n2O)cc1,78% (active)
7,Cc1ccc(C(=O)c2ccccc2C(=O)O)c(O)c1,-6% (inactive)
8,C=CCOc1ccccc1/C=c1\sc2nc(=O)c(C)nn2c1=O,-7% (inactive)
9,CCOC(=O)c1sc2nc(N3CCOCC3)c3c(c2c1N)CCN(Cc1ccccc1)C3,-5% (inactive)
10,S=c1nn[nH]n1C12CC3CC(CC(C3)C1)C2,27% (active)
11,CC(=O)C1=C(O)C(=O)N(c2cccnc2)C1c1ccc(Cl)cc1 (stereo unspecified),-30% (inactive)
12,COC(=O)c1sc(NC(=S)NC(=O)c2ccccc2C)nc1C,26% (active)
13,CCOc1ccc2nc(/N=C/c3c(C)[nH]n(-c4ccccc4)c3=O)sc2c1,100% (active)
14,Cc1ccccc1-n1c(SCC(=O)N(C)C2CCS(=O)(=O)C2)nnc1-c1ccncc1 (stereo unspecified),-8% (inactive)
15,COc1ccc(/C=C2\SC(=N)N(c3nccs3)C2=O)cc1OC,30% (active)
16,NS(=O)(=O)c1ccc(Sc2ccc3c(c2)CCC3)nc1,-2% (inactive)
17,COc1cc(OC)cc(-c2nc3ccccc3c(=O)n2OC(=O)c2ccc(Br)cc2)c1,-26% (inactive)
18,CCOC(=O)C1=C(Cc2ccc(C)cc2)C(=O)c2ccccc2C1=O,17% (active)
19,CSc1ccc(CNc2nc3ccccc3n3cnnc23)cc1,-20% (inactive)
20,CN1C(=O)c2ccc(C(=O)NCc3ccccc3)cc2C1=O,-16% (inactive)
21,O=C(NC(=S)Nc1ccc(N2CCOCC2)c(Cl)c1)c1sc2ccccc2c1Cl,15% (active)
22,COC(=O)CNc1nc(Cl)nc(Nc2ccc(C)cc2)n1,-7% (inactive)
23,CN(CCc1ccccn1)C(=O)CCC1CCCN(C(=O)c2ccsc2)C1 (stereo unspecified),-5% (inactive)
24,C=CCNC(=O)CC(=O)N/N=C/c1cccs1,0% (inactive)
25,Cc1cc(-c2cccc(Br)c2)c(C#N)c(N)n1,-15% (inactive)
26,O=c1cc(CN2CCN(S(=O)(=O)c3ccc4c(c3)OCCO4)CC2)c2ccc(O)cc2o1,-5% (inactive)

row,Structure (SMILES),"activity increase over dofetilide control, less the hit threshold"
1,CCN(CC)c1ccc(/C=c2\sc3nnc(-c4ccccc4Cl)n3c2=O)cc1,-11% (inactive)
2,NNC(=O)CNc1ccccc1Cl,-9% (inactive)
3,Cc1cccc(/C=C2/S/C(=N/N=C3\CC4CCC3(C)C4(C)C)NC2=O)c1 (stereo unspecified),5% (active)
4,O=C(NC(=S)Nc1nc2c(s1)CCCC2)c1ccc(C(=O)c2ccccc2)cc1,-3% (inactive)
5,CCOc1ccc(S(=O)(=O)N2CCN(Cc3ccc4c(c3)OCO4)CC2)cc1C,-31% (inactive)
6,CCOC(=O)c1c(-c2ccccc2)csc1NC(=S)NC,7% (active)
7,O=C(O)c1sccc1OCc1ccccc1,-8% (inactive)
8,COc1ccc(-n2nc(C(=O)NCC(=O)NCc3ccc(F)cc3)c3ccccc3c2=O)cc1OC,-13% (inactive)
9,CCc1nnc(NC(=O)CSc2nc(-c3ccccc3)cc(-c3ccc(OC)cc3)c2C#N)s1,11% (active)
10,O=[N+]([O-])c1cc(Cl)cc(/C=N/NC(=S)Nc2ccc(S(=O)(=O)N3CCOCC3)cc2)c1O,-3% (inactive)
11,CCOc1cc(N2CCOCC2)c(OCC)cc1NC(=O)Cc1ccccc1,-2% (inactive)
12,O=C(CSc1cccc2cccnc12)N/N=C/c1cccnc1,-19% (inactive)
13,COc1ccc(S(=O)(=O)Nc2cccc(-n3cnnn3)c2)cc1,-20% (inactive)
14,CCCOC(=O)CN1C(=O)c2ccc(C(=O)OCCC)cc2C1=O,-8% (inactive)
15,Cc1ccc(C(C#N)c2ccc3c(C(F)(F)F)cc(C(F)(F)F)nc3n2)cc1 (stereo unspecified),8% (active)
16,O=C(O)CCCN1C(=O)C2C3c4ccccc4C(c4ccccc43)[C@@H]2C1=O (stereo partly specified),-15% (inactive)
17,Nc1nc(O)c(N=Nc2ccc(S(N)(=O)=O)cc2)c(=O)[nH]1,6% (active)
18,COc1ccccc1CNC(=O)COC(=O)c1ccccn1,-13% (inactive)
19,CC1=NN(c2nc(-c3ccccc3)cs2)C(=O)C1N=Nc1ccccc1 (stereo unspecified),-31% (inactive)
20,CC1=CN2C(=N)/C(=C/c3ccc(Sc4ccc(Cl)cc4)o3)C(=O)N=C2S1,-2% (inactive)
21,Cc1ccc2[nH]c(C(=O)O)c(-c3ccccc3)c2c1,-16% (inactive)
22,CCC(C)NC(=O)c1c(-c2cc(Cl)c(OC)c(Cl)c2)noc1C (stereo unspecified),-16% (inactive)
23,COCCn1cnc2c1c(=O)n(CC#N)c(=O)n2Cc1ccccc1,-14% (inactive)
24,Cc1c(Cl)c([N+](=O)[O-])nn1CC(=O)NCC(C)C,-20% (inactive)
25,CC(=O)N1C(=O)/C(=C2\SC(=S)N(NC(=O)c3ccc(O)cc3)C2=O)c2ccccc21,-3% (inactive)
26,Cc1ccc(-c2n[nH]c(=S)nc2-c2ccc(C)cc2)cc1,13% (active)

row,Structure (SMILES),"activity increase over dofetilide control, less the hit threshold"
1,CN(Cc1ccsc1)C(=O)CCc1nnc(Cc2c[nH]c3ccccc23)o1,-8% (inactive)
2,CCOc1ccc(S(=O)(=O)Nc2nc3ccccc3nc2-n2ccc(=NC(=O)c3cccs3)cc2)cc1,-6% (inactive)
3,CCSc1nc(=S)cc(C)[nH]1,49% (active)
4,Cc1nnc(C)n1/N=C/c1cc(Br)cc(Br)c1O,15% (active)
5,CCOC(=O)NC(=S)Nc1ccc(C(C)(C)C)cc1Br,23% (active)
6,O=C(NC(=S)NCc1ccccc1)c1cccs1,23% (active)
7,NC(=O)CC1NC(=O)c2ccccc21 (stereo unspecified),-10% (inactive)
8,O=C(CN1C(=O)c2ccccc2S1(=O)=O)NCCSCc1ccccc1Cl,-16% (inactive)
9,CN(C)c1ccc(N=Nc2ccc(C(=O)O)cc2)cc1,-4% (inactive)
10,O=C1NCC(=O)N2C(c3ccccc3)c3[nH]c4ccccc4c3C[C@@H]12 (stereo partly specified),-22% (inactive)
11,CCOC(=O)c1sc(NC(=S)NC(=O)c2ccco2)nc1C,7% (active)
12,COc1ccc(C(CC(=O)O)NC(=O)C(c2ccccc2)c2ccccc2)cc1 (stereo unspecified),-10% (inactive)
13,O=C(N/N=C/c1ccccc1[N+](=O)[O-])c1ccc(CN2CCOCC2)cc1,-4% (inactive)
14,Cc1ccc(NC(=O)C(=O)NNC(=O)c2ccccc2C)cc1Cl,54% (active)
15,CC(C)(C)OC(=O)NCCCC(CCCNC(=O)OC(C)(C)C)C(=O)O,-22% (inactive)
16,Cc1snnc1C(=O)NC(=S)Nc1ccccc1,30% (active)
17,COc1cccc([C@@H]2Oc3ccc(OC)cc3C(=O)[C@H]2OC(=O)NCc2ccc3c(c2)OCO3)c1,5% (active)
18,O=C(COc1ccc(S(=O)(=O)NCc2ccccc2)cc1Cl)NCC1CCCO1 (stereo unspecified),-26% (inactive)
19,COc1ccc(C(=O)CNc2ccccc2C#N)cc1,-11% (inactive)
20,CC(C)OC(=O)c1c(NS(=O)(=O)c2ccccc2)sc2c1CCCC2,37% (active)
21,S=C(Nc1ccccc1)Nc1nc2ccccc2n1CCOc1ccccc1,-9% (inactive)
22,COCCNC(=O)C(c1ccncc1)N(C(=O)Cn1nnc2ccccc21)c1ccc(OC)cc1 (stereo unspecified),-9% (inactive)
23,Cc1cc(=O)[nH]c(SCC(=O)Nc2ccccc2C#N)c1C#N,-4% (inactive)
